Assay results taken from the OligoGym collection.

The sequences below were run against DTX1 (assay: pooled miR-30 sensor sort-seq; sequence = guide strand). Settings: shRNA.
Note: reference of the scale not given here.

**Q.** With TTGGATCCAAACTCGGTCTTGT as the sequence, how does the sensor-assay potency score (higher = more potent) read?
**A.** The sensor-assay potency score (higher = more potent) was 0.0701.

**Q.** How did the sensor-assay potency score (higher = more potent) turn out when TTTTGAAAAGAGCAATCGCTGG was run?
**A.** Its sensor-assay potency score (higher = more potent) is -0.945.

**Q.** TGCTTCTTCTTGGTCTTGCGGC was tested. Which sensor-assay potency score (higher = more potent) did it give?
**A.** The sensor-assay potency score (higher = more potent) was -0.99.

Each sequence was assayed against DTX3L in the same assay as above. Settings: shRNA.

**Q.** TATTCTTTCAATGTCTTGGAAG was tested. Which sensor-assay potency score (higher = more potent) did it give?
**A.** The sensor-assay potency score (higher = more potent) was -0.89.

**Q.** Which sensor-assay potency score (higher = more potent) does the source give for TTCGTCAACAAGTATTTGGTGC here?
**A.** The sensor-assay potency score (higher = more potent) was 0.16.

**Q.** How did the sensor-assay potency score (higher = more potent) turn out when TAGCTCTCCAGCTTCCTTCGTA was run?
**A.** The sensor-assay potency score (higher = more potent) was 0.0161.

**Q.** TAAAGAGACACATTCTTGCTTC was tested. Which sensor-assay potency score (higher = more potent) did it give?
**A.** Its sensor-assay potency score (higher = more potent) is 0.883.

**Q.** With TTGTGGTGAATATCATTCCAAG as the sequence, how does the sensor-assay potency score (higher = more potent) read?
**A.** The sensor-assay potency score (higher = more potent) was -1.27.

**Q.** TTTGTGGTGAATATCATTCCAA was tested. Which sensor-assay potency score (higher = more potent) did it give?
**A.** Its sensor-assay potency score (higher = more potent) is -0.425.

**Q.** TTTTTCAACACTCTCTCCTTAG was tested. Which sensor-assay potency score (higher = more potent) did it give?
**A.** The sensor-assay potency score (higher = more potent) was -0.54.

**Q.** Which sensor-assay potency score (higher = more potent) does the source give for TTGAGGTCTCGTGTTCTTCTTT here?
**A.** Its sensor-assay potency score (higher = more potent) is -0.195.

**Q.** How did the sensor-assay potency score (higher = more potent) turn out when TAGAACATACTGCTTCGCCTTT was run?
**A.** The sensor-assay potency score (higher = more potent) was -0.506.

**Q.** With TTCGATCTCTGATATCTCCTGT as the sequence, how does the sensor-assay potency score (higher = more potent) read?
**A.** Its sensor-assay potency score (higher = more potent) is 0.612.

**Q.** TTGGAAGTCACCACACACCTTC was tested. Which sensor-assay potency score (higher = more potent) did it give?
**A.** Its sensor-assay potency score (higher = more potent) is 0.463.

**Q.** TTCCAGGGTATCTCTTTCCTGG was tested. Which sensor-assay potency score (higher = more potent) did it give?
**A.** The sensor-assay potency score (higher = more potent) was -0.87.

These sequences were tested against DUSP22 in the same assay as above. Settings: shRNA.

**Q.** With TTAGTTCTCAACATAAACATGA as the sequence, how does the sensor-assay potency score (higher = more potent) read?
**A.** The sensor-assay potency score (higher = more potent) was -0.0599.

**Q.** With TTCTTTGAAATGTCTTGTCAGG as the sequence, how does the sensor-assay potency score (higher = more potent) read?
**A.** Its sensor-assay potency score (higher = more potent) is -0.54.

**Q.** How did the sensor-assay potency score (higher = more potent) turn out when TACTTAAACTCTATGTTGCTTT was run?
**A.** Its sensor-assay potency score (higher = more potent) is -0.452.

**Q.** How did the sensor-assay potency score (higher = more potent) turn out when TTAACGAAAACATAGAGCTTTC was run?
**A.** Its sensor-assay potency score (higher = more potent) is -0.995.

**Q.** TTTCTTTGAAATGTCTTGTCAG was tested. Which sensor-assay potency score (higher = more potent) did it give?
**A.** Its sensor-assay potency score (higher = more potent) is -0.0889.

**Q.** How did the sensor-assay potency score (higher = more potent) turn out when TCTTCCTTCAGCCACTGCCGAT was run?
**A.** Its sensor-assay potency score (higher = more potent) is -1.53.

**Q.** ATACTGATGGACCTCATGCTTC was tested. Which sensor-assay potency score (higher = more potent) did it give?
**A.** Its sensor-assay potency score (higher = more potent) is -1.22.

**Q.** How did the sensor-assay potency score (higher = more potent) turn out when ATATGTGTCACCTTGTTCTTGC was run?
**A.** Its sensor-assay potency score (higher = more potent) is 0.858.

**Q.** For AATATGTGTCACCTTGTTCTTG, which sensor-assay potency score (higher = more potent) is on record?
**A.** The sensor-assay potency score (higher = more potent) was -0.44.

**Q.** For TTCACAGGAAGCAATCACGAGC, which sensor-assay potency score (higher = more potent) is on record?
**A.** Its sensor-assay potency score (higher = more potent) is -0.769.

Each sequence was assayed against DUSP3 in the same assay as above. Settings: shRNA.

**Q.** For TCGTTGAGATCCTGCACCGAGA, which sensor-assay potency score (higher = more potent) is on record?
**A.** Its sensor-assay potency score (higher = more potent) is -1.55.

**Q.** How did the sensor-assay potency score (higher = more potent) turn out when ATTGGTGTTGACGTGCATGAAG was run?
**A.** The sensor-assay potency score (higher = more potent) was -1.24.

**Q.** TTCTTTTGAGCCAAAGCCTGGT was tested. Which sensor-assay potency score (higher = more potent) did it give?
**A.** Its sensor-assay potency score (higher = more potent) is -0.51.

**Q.** For TTGACGTCCATCTTCTGCCGCA, which sensor-assay potency score (higher = more potent) is on record?
**A.** The sensor-assay potency score (higher = more potent) was -0.0981.

**Q.** How did the sensor-assay potency score (higher = more potent) turn out when TTGCCCACGTAGATCCGCGGGG was run?
**A.** The sensor-assay potency score (higher = more potent) was -0.843.

**Q.** How did the sensor-assay potency score (higher = more potent) turn out when TGAGGTTGAACTCCTGTGTGTC was run?
**A.** Its sensor-assay potency score (higher = more potent) is 0.0433.

**Q.** For TAGTCTGTCATTGAGCTGGCAG, which sensor-assay potency score (higher = more potent) is on record?
**A.** Its sensor-assay potency score (higher = more potent) is -0.572.

**Q.** TTGGGGAGCGGCTATAACCTTC was tested. Which sensor-assay potency score (higher = more potent) did it give?
**A.** The sensor-assay potency score (higher = more potent) was -1.39.

**Q.** TTCAGCACATGGGTGATGCCTA was tested. Which sensor-assay potency score (higher = more potent) did it give?
**A.** The sensor-assay potency score (higher = more potent) was -0.601.

**Q.** How did the sensor-assay potency score (higher = more potent) turn out when TGTGATGCCGGAGTCCTTGTAG was run?
**A.** The sensor-assay potency score (higher = more potent) was 0.0865.

**Q.** With TAGAAGTTGGCATTGGTGTTGA as the sequence, how does the sensor-assay potency score (higher = more potent) read?
**A.** Its sensor-assay potency score (higher = more potent) is 0.772.

**Q.** For TCAATGAAGTCGGCAGCCCTTT, which sensor-assay potency score (higher = more potent) is on record?
**A.** The sensor-assay potency score (higher = more potent) was -0.941.

**Q.** TTGAACTCCTGTGTGTCGTTGG was tested. Which sensor-assay potency score (higher = more potent) did it give?
**A.** The sensor-assay potency score (higher = more potent) was 0.854.

**Q.** How did the sensor-assay potency score (higher = more potent) turn out when AGACTTGACGTCCATCTTCTGC was run?
**A.** Its sensor-assay potency score (higher = more potent) is -1.63.
